Our source for the Potency values is PubChem BioAssay (NCATS).

Results filed as inconclusive are left out. Active and inactive are the calls of the source. The call rests on the fitted dose curve; in most records, active means well fitted curve in the direction sought with a large enough effect; inconclusive means small, poorly fitted or top-dose-only effect, or another doubt; inactive means no such curve, though single readings can be large; an effect the other way counts as inactive or inconclusive.

The nature of assay [1]: Quantitative High-Throughput drug screen in 47 multiple myeloma cell lines against the NCATS MIPE library collection: FR4_PLB cell viability assay (AID 1918924; further: nearly all actives have a fitted effect of over 35% in size; further: potency means the concentration at half of the fitted maximal effect). A digest of the protocol: (§1)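 Luminescent ATP measurement with CellTiter-Glo gives viability, scaled between DMSO-only wells (100%) and media-only wells (0%). Cells, 500 per well, faced library compounds for 48 hours at 37C.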

A short description of assay [2]: Quantitative High-Throughput drug screen in 47 multiple myeloma cell lines against the NCATS MIPE library collection: Delta47_JCRB cell viability assay (AID 1918925; further: nearly all actives have a fitted effect of over 45% in size; further: potency means the concentration at half of the fitted maximal effect). The method, boiled down: (§2)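 Myeloma cell lines, 500 cells per well, exposed to MIPE 4.0 library compounds for 48 h at 37C, 5% CO2. Viability from ATP by CellTiter-Glo luminescence; normalised to DMSO (100%) and media-only (0%) wells.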

Assay [3] is described as follows: Quantitative High-Throughput drug screen in 47 multiple myeloma cell lines against the NCATS MIPE library collection: EJM_DSMZ cell viability assay (AID 1918926; further: nearly all actives have a fitted effect of over 30% in size; further: potency means the concentration at half of the fitted maximal effect). A digest of the protocol: as §2
Assay [4] in a line: Quantitative High-Throughput drug screen in 47 multiple myeloma cell lines against the NCATS MIPE library collection: AMO1_DSMZ cell viability assay (AID 1918927; further: nearly all actives have a fitted effect of over 30% in size; further: potency means the concentration at half of the fitted maximal effect). The method, boiled down: as §2
The nature of assay [5]: Quantitative High-Throughput drug screen in 47 multiple myeloma cell lines against the NCATS MIPE library collection: ARP1_JJKsccF8 cell viability assay (AID 1918928; further: nearly all actives have a fitted effect of over 40% in size; further: potency means the concentration at half of the fitted maximal effect). The method, boiled down:
(§3)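 Myeloma cells, 500 per well, were exposed to MIPE 4.0 drugs by pin transfer for 48 h at 37 °C, 5% CO2. Viability was read as ATP luminescence with CellTiter-Glo, normalised to DMSO-only (100%) and medium-only (0%) wells.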

A short description of assay [6]: Quantitative High-Throughput drug screen in 47 multiple myeloma cell lines against the NCATS MIPE library collection: ARD_JJKsccE7 cell viability assay (AID 1918929; further: potency means the concentration at half of the fitted maximal effect). The method, boiled down: as §2
The nature of assay [7]: Quantitative High-Throughput drug screen in 47 multiple myeloma cell lines against the NCATS MIPE library collection: Karpas620_DSMZ cell viability assay (AID 1918959). Further: nearly all actives have a fitted effect of over 30% in size. Further: potency means the concentration at half of the fitted maximal effect. A digest of the protocol:
as §1

Assay [8] can be described thus: Quantitative High-Throughput drug screen in 47 multiple myeloma cell lines against the NCATS MIPE library collection: KMM1_JCRB cell viability assay (AID 1918960). Further: nearly all actives have a fitted effect of over 30% in size. Further: potency means the concentration at half of the fitted maximal effect. The method, boiled down: as §3
A short description of assay [9]: Primary redox qHTS assay for identification of artifact compounds. (AID 1845223). A digest of the protocol:
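Amplex Red (25 uM) and HRP (250 mU/mL) in HBSS, with compounds for 15 min, then 250 uM DTT for 30 min, room temperature, dark. Fluorescence 525/598 nm read; normalized to DMSO and 10 uM DA3003; Hill fit.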

Assay [10] can be described thus: Quantitative High-Throughput drug screen in 47 multiple myeloma cell lines against the NCATS MIPE library collection: Karpas417_ECACC cell viability assay (AID 1918961). Further: potency means the concentration at half of the fitted maximal effect. Conditions: Karpas417 myeloma viability, CellTiter-Glo ATP luminescence, 48 h; viability (% of DMSO): at 45.8 µM (top of the series). The method, boiled down:
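Steps: seed 500 cells per well; pin-transfer MIPE 4.0 library; incubate 48 h at 37C, 5% CO2, humidified; add CellTiter-Glo, 5 min room temperature; read luminescence.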
(In general: Cellular ATP, detected with luciferase, serves as a proxy for viable cell number.)

In the case of `Cc1cc(NS(=O)(=O)c2ccc(N)cc2)no1`, the Potency result in assay [1], in [2], in [3], in [4], in assay [5] and in assay [6] was “inactive” throughout. The Potency result in assay [7] and in assay [8] was “inactive” throughout.

In the case of `CN(C)CCc1c[nH]c2ccc(C[C@H]3COC(=O)N3)cc12`, the Potency result in assay [9], in assay [1], in assay [2], in [3], in [4] and in [5] was “inactive” throughout. Further, the Potency entry in assay [6] and in [7] was “inactive” throughout. The Potency in assay [10] is 3.72 µM (active).

In the case of `CC(C)OC(=O)C(C(=O)OC(C)C)=C1SC=CS1`, the Potency result in [1], in [2], in assay [3], in assay [4], in assay [5] and in assay [7] was “inactive” in each case.

With `O=C(NCC1CN(c2ccc(N3CCOCC3=O)cc2)C(=O)O1)c1ccc(Cl)s1` (stereo unspecified), the Potency result in assay [9] and in assay [3] was “inactive” each time. The Potency in [6] is 23.5 µM (active).

`NC1(c2ccc(-c3nc4ccn5c(=O)[nH]nc5c4cc3-c3ccccc3)cc2)CCC1`: the Potency entry in [9], in assay [1] and in [7] was “inactive” throughout. Also, the Potency in [2] is 0.332 µM (active); in [3], 11.8 µM (active); in [6] it was 0.296 µM (active); in assay [8], 1.87 µM (active).

Take `CC(C)C[C@H](NC(=O)[C@H](CCc1ccccc1)NC(=O)CN1CCOCC1)C(=O)N[C@@H](Cc1ccccc1)C(=O)N[C@@H](CC(C)C)C(=O)[C@@]1(C)CO1`: the Potency is 0.0083 µM (active) in assay [1]; 0.001 µM (active) in [2]; 0.0105 µM (active) in assay [3]; 0.0066 µM (active) in assay [4]; 0.0074 µM (active) in assay [5]; 0.001 µM (active) in assay [6]. For the same compound, the Potency in [7] and in assay [8] was 0.001 µM (active) each time.

Consider `CC1(C)[C@H](C(=O)O)N2C(=O)C[C@H]2S1(=O)=O`, for which the Potency entry in [9], in assay [1], in [2], in assay [3], in [5] and in assay [7] was “inactive” throughout. Besides, the Potency result in assay [8] is “inactive”.

As to `CCOC(=O)c1ccc(OC(=O)CCCCCN=C(N)N)cc1`, the Potency entry in [1], in assay [2], in assay [3], in assay [4], in [5] and in assay [6] was “inactive” throughout. In addition, the Potency result in assay [7], in assay [8] and in [10] was “inactive” in each case.

As to `O=C(O)C1CCCN(CCC=C(c2ccccc2)c2ccccc2)C1` (stereo unspecified), the Potency result in [1], in assay [2], in [3], in assay [4], in assay [6] and in assay [7] was “inactive” each time. For the same compound, the Potency entry in assay [8] was “inactive”.

With `CNC(=O)c1cc(Oc2ccc(NC(=O)Nc3ccc(Cl)c(C(F)(F)F)c3)cc2)ccn1`, the Potency entry in assay [9] was “inactive”. The Potency in assay [1] was 20.9 µM (active); in [2], 16.6 µM (active); in [3], 18.7 µM (active); in assay [4], 5.26 µM (active); in [6] it was 2.64 µM (active); in [7] it was 3.32 µM (active). Also, in assay [8], the Potency was 2.96 µM (active).

For the compound `CN1CCN(c2c(F)cc3c(=O)c(C(=O)O)cn(CCF)c3c2F)CC1`, the Potency result in assay [1], in assay [2], in assay [3], in assay [4], in assay [6] and in assay [7] was “inactive” each time. In [8], the Potency entry is “inactive”.

As to `Cc1nnc(C(=O)NC(C)(C)c2nc(C(=O)NCc3ccc(F)cc3)c(O)c(=O)n2C)o1`, the Potency entry in assay [9], in assay [1], in [2], in [3], in [5] and in assay [7] was “inactive” in each case. Besides, the Potency entry in assay [8] was “inactive”. For the same compound, the Potency in assay [4] is 0.0042 µM (active).

Take `COc1ccccc1OCC(O)COC(N)=O` (stereo unspecified): the Potency entry in assay [1], in [2], in assay [3], in assay [4], in assay [5] and in assay [6] was “inactive” in each case. In addition, the Potency entry in [7] and in assay [8] was “inactive” each time.

In the case of `C[C@@H]1C[C@H]2[C@@H]3CCC4=CC(=O)C=C[C@]4(C)[C@@]3(Cl)[C@@H](O)C[C@]2(C)[C@@]1(OC(=O)c1ccco1)C(=O)CCl`, the Potency in assay [1] was 26.4 µM (active); in [2], 2.96 µM (active); in assay [3], 4.69 µM (active); in assay [4] it was 1.48 µM (active); in assay [7] it was 16.6 µM (active); in assay [10], 8.33 µM (active).

Turning to `CNS(=O)(=O)CCc1ccc2[nH]cc(C3CCN(C)CC3)c2c1`, the Potency entry in assay [9] and in assay [7] was “inactive” throughout. Further, the Potency in assay [1] is 16.6 µM (active); in assay [2], 1.18 µM (active); in assay [4], 2.35 µM (active); in [6] it was 10.5 µM (active); in assay [8], 18.7 µM (active); in [10], 16.6 µM (active).

`O=P(O)(O)C(O)(Cc1cccnc1)P(=O)(O)O`: the Potency entry in [9], in assay [1], in assay [2], in assay [3], in assay [4] and in assay [7] was “inactive” throughout. In addition, the Potency entry in assay [8] is “inactive”.

As for `COc1cc([C@@H]2c3cc4c(cc3[C@H](O)[C@H]3COC(=O)[C@H]23)OCO4)cc(OC)c1OC`, the Potency entry in [1], in [2], in [3], in assay [4], in assay [6] and in assay [7] was “inactive” each time. Besides, in assay [10], the Potency result was “inactive”. In assay [8], the Potency is 0.001 µM (active).

For `COc1ccc(-c2ccc3cc(C(=O)O)ccc3c2)cc1C12CC3CC(CC(C3)C1)C2`, the Potency result in assay [1], in assay [2], in assay [3], in [4], in assay [5] and in assay [6] was “inactive” in each case. For the same compound, the Potency entry in assay [7] and in [8] was “inactive” throughout.

In the case of `NC(=O)c1cccc(N)c1`, the Potency result in [1], in assay [2], in assay [3], in assay [4], in [5] and in assay [7] was “inactive” in each case. Further, in [8], the Potency result was “inactive”.

Regarding `CCCc1cc(C(N)=S)ccn1`, the Potency entry in assay [1], in [2], in assay [3], in [4], in assay [6] and in assay [7] was “inactive” in each case. Moreover, in [8], the Potency entry was “inactive”.

In the case of `CCCN[C@H]1CCc2nc(N)sc2C1`, the Potency result in [1], in assay [2] and in [3] was “inactive” throughout.

For `CC(C(=O)O)c1ccc2c(c1)CC(=O)c1ccccc1S2` (stereo unspecified), the Potency result in [9], in [1], in [2], in [3], in [5] and in assay [8] was “inactive” in each case. The Potency in assay [10] was 0.0209 µM (active).

As to `CCN(CC)CC#CCOC(=O)C(O)(c1ccccc1)C1CCCCC1` (stereo unspecified), the Potency result in assay [1], in assay [2] and in [3] was “inactive” each time.

Consider `Oc1c(Cl)cc(Cl)c2cccnc12`, for which the Potency in [1] is 18.7 µM (active); in assay [2], 23.5 µM (active); in assay [3], 6.62 µM (active); in assay [4], 10.5 µM (active); in assay [5], 26.4 µM (active); in [6], 18.7 µM (active). Also, the Potency in assay [7] was 3.72 µM (active).
